Records with an inconclusive call do not appear. Values without a mark were called inactive. Activity calls are given as the source filed them. Calls come from the whole dose curve; as a rule, active = well fitted curve in the direction sought with a large enough effect; inconclusive = small, poorly fitted or top-dose-only effect, or another doubt; inactive = no such curve, though single readings can be large or run the other way.

This test in a line: Viability counterscreen for antagonist of constitutive androstane receptor (CAR) against the NCATS DSHEA and TCM libraries (AID 1794837).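 Note: compound exposure lasted 24 h before viability reading; 0% is about no effect.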 Particulars: CAR reporter cell line viability counterscreen, qHTS; series mostly up to 40 µM. The text has this: Assay Development and Screening Technology Laboratory (ADST)
National Center for Advancing Translational Sciences (NCATS), Rockville, MD
National Institute of Health (NIH), Bethesda, Maryland
Dietary Supplements and Natural Products have minor oversight of their safety and efficacy. We assembled a collection of Dietary Supplements and Natural Products (DSNP) as well as Traditional Chinese Medicinal (TCM) Plant extracts, which were screened against an in vitro panel of assays, including a liver cytochrome p450 enzyme panel, CAR/PXR signaling pathways, and P-gp transporter assays, to assess their activity. This pipeline facilitated the interrogation of Natural Product-Drug Interaction (NaPDI) through prominent metabolizing pathways. In addition, we compared the activity profiles of the DSNP/TCM substances with those of an approved drug collection. Many of the approved drugs have well-annotated mechanisms of action (MOA) while the MOAs for most of the DSNP and TCM samples remain unknown. Based on the premise that compounds with similar activity profiles tend to share similar targets or MOA, we clustered the library activity profiles to identify overlap with the NCATS Pharmaceutical Collection to predict the MOAs of the DSNP/TCM substances. Overall, we highlight four significant bioactivity profiles (measured by p-values) as examples of this prediction.
To this end, we profiled both collections for potential CAR and/or PXR activity, employing a previously published 1536-well qHTS assay.
PROTOCOL TABLE (as described by Inglese J, Shamu CE and Guy RK. 2007)
SEQUENCE No. (e.g., 1, 2, 3, etc.); […] (e.g., Cells, Incubation, Reagent, etc.); VALUE; DESCRIPTION.
1; Cells; 4 uL; 1536-well white Greiner assay plate.
2; Incubation; 5 hours; 37C, 95% humidity, 5% CO2.
3; Compounds; 23 nL; Kalypsis pin tool (Wako USA) equipped with 1536-well pin head to transfer to the assay plates.
4; Reagent; 1 uL; 48 uM CITCO (final concentration).
5; Incubation; 24 hours; 37C, 5% CO2.
6; Detection Reagent 1; 1 uL; CellTiter-Fluor (Promega).
7; Incubation; 1 hour; 37C, 5% CO2.
8; Detector 1; Fluorescence intensity; ViewLux plate reader (excitation 405 nm, emission 540 nm).
9; Detection Reagent 2; 4 uL; ONE-Glo Luciferase reagent (Promega).
10; Incubation; 30 min; room temperature.
11; Detector 2; Luminescence intensity; ViewLux.
NOTES (numbers refer to Sequence numbers above)
1. 4 uL of HepG2-CYP2B6-hCAR cells at 6.25 x 10^5 cells/mL (2,500 cells/well) were dispensed using a Multidrop Combi dispenser in tissue culture-treated 1536-well white assay plates (Greiner Bio-One) in the same culture media, without geneticin and blasticidin included.
2. Plates were incubated for 5 hours at 37C, 95% humidity, and 5% CO2 to allow for cell attachment.
3. Compounds (final concentrations of most substances ranged from 15.6 nM to 31.9 uM), positive control (for antagonist mode: PK11195 with a final concentration range 2.8 nM to 92 uM), and toxicity control tetraoctyl ammonium bromide (final concentration of 92 uM) were transferred (23 nL) via pintool (Wako Automation).
4. After compound transfer, plates were dispensed with 1 uL of the known hCAR agonist 6-(4-Chlorophenyl)imidazo[2,1-b][1,3]thiazole-5-carbaldehyde O-(3,4-dichlorobenzyl)oxime (CITCO, final concentration of 48 uM) in the antagonist mode using a BioRAPTR FRDTM.
6. 1 uL of CellTiter-Fluor (Promega, Madison, Wisconsin) was added using a BioRAPTR FRDTM.
8. Fluorescence intensity (Ex/Em = 405 nm/540 nm) is obtained using the ViewLux plate reader to determine cell viability.
9. 4 uL of ONE-Glo Luciferase reagent (Promega) was added to each well using the BioRAPTR FRDTM,
10. Luminescence intensity is read using the ViewLux detector.
Inglese J, Shamu CE and Guy RK, Reporting data from high throughput screening of small molecule libraries, Nature Chemical Biology, 2007, 3(8): 438-441. doi.org/10.1038/nchembio0807-438.
In general terms: The purpose of a counterscreen is to sort out artefacts and off-target activity.
For the molecule `CC/C=C\C/C=C\C/C=C\C/C=C\C/C=C\CCCC(=O)O`, the result was inactive.

Turning to `CC[C@H](CC[C@@H](C)[C@H]1CC[C@H]2[C@@H]3CC=C4C[C@@H](O)CC[C@]4(C)[C@H]3CC[C@]12C)C(C)C`, the result was inactive.

With `C=C1CC[C@H](O)CC1=C/C=C1\CCC[C@]2(C)[C@@H]([C@H](C)/C=C/[C@H](C)C(C)C)CC[C@@H]12`, the molecule was called inactive.

As for `Oc1cccc(O)c1O`, the molecule was classed as inactive.

As to `Oc1ccc(/C=C/c2cc(O)cc(O)c2)cc1`, the result was inactive.

For `Cc1ncc(C[n+]2csc(CCO)c2C)c(N)n1`, the molecule was classed as inactive.

As to `CC/C=C\C/C=C\C/C=C\C/C=C\C/C=C\C/C=C\CCC(=O)O`, the call was inactive.

As for `CCCCC/C=C\C/C=C\C/C=C\CCCCC(=O)O`, the viability change, negative = cytotoxic was -4.69% [at 5 µM].

With `CC/C=C\C/C=C\C/C=C\CCCCCCCC(=O)O`, the result was inactive.

Regarding `CC(C)=CCC/C(C)=C/CC/C(C)=C/CC/C(C)=C/CC1=C(C)C(=O)c2ccccc2C1=O`, the molecule was called inactive.

For the molecule `COC1=C(OC)C(=O)C(C/C=C(\C)CC/C=C(\C)CC/C=C(\C)CC/C=C(\C)CC/C=C(\C)CC/C=C(\C)CC/C=C(\C)CC/C=C(\C)CC/C=C(\C)CCC=C(C)C)=C(C)C1=O`, the outcome was inactive.

Regarding `CCCCCCCCCCCC(=O)OCC(O)CO` (centres undefined), the call was inactive.

For `CC(C)=CCC/C(C)=C/C=C/C(C)=C/C=C/C(C)=C/C=C/C=C(C)/C=C/C=C(C)/C=C/C=C(\C)CCC=C(C)C`, the outcome was inactive.

Consider `C=C1CC[C@H](O)C/C1=C\C=C1/CCC[C@]2(C)[C@@H]([C@H](C)CCCC(C)C)CC[C@@H]12`, for which the molecule was classed as inactive.

These data come from PubChem BioAssay (NCATS).
